Sampled rows, rich in hits. Any-hit rate of the full collection: about 6.7%.
T cruzi growth-1: T. cruzi intracellular proliferation inhibitors, primary screen, cell-based, beta-gal Tulahuen parasites, NIH3T3 host, luminescence; T. cruzi beta-gal in NIH3T3, GalScreen luminescence, 90 h; inhibition, % at 8.34 µM; hit rate 5.9% among 77,000;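 active means mean inhibition above about 93%, with at least 55% of replicates each passing it, limit read from the data, passing the limit was not always enough; inconclusive means only one of those two conditions holds; inactive means neither condition holds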
Pf Dd2 growth: P. falciparum Dd2 growth inhibitors, primary screen, SYBR Green fluorescence, single dose replicates | activity change, % at 10 µM | 72 h; active compounds read low | hit rate 2.3% among 94,000; in the data active means activity change below about -80%; inconclusive means no clear call, values can overlap the other calls
C diff growth: C. difficile growth inhibitors, primary screen, HTS. Clostridium difficile clinical isolate growth, OD600, 24 h; active compounds read low. growth activity, negative = inhibition, % at 16 µg/mL (by protocol). hit rate 0.25% among 86,000;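 active means mean growth activity at or below -80% and every replicate also at or below -80%; inconclusive means mean at or below -80% but some replicate above -80%; inactive means mean growth activity above -80%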;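 further: 0% = DMSO wells and -100% = levofloxacin 16 µg/mL wells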
T cruzi growth-2: T. cruzi intracellular proliferation inhibitors, confirmation, cell-based, NIH3T3 host, beta-gal parasite, luminescence, cherry-pick; shares compounds with T cruzi growth-1; T. cruzi beta-gal in NIH3T3, GalScreen luminescence, 90 h; inhibition, % at 8.35 µM; hit rate 72% among 5,600;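 active means mean replicate inhibition above about 95% and at least 55% of replicates individually reaching it, limit read from the data; inconclusive means only one of the two criteria is met; inactive means neither criterion is met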
T cruzi growth-3: inhibitors of intracellular T. cruzi replication, confirmation, NIH3T3 host cells, beta-gal parasites, cherry-pick, set 2; shares compounds with T cruzi growth-1; T. cruzi beta-gal in NIH3T3, GalScreen luminescence, 90 h; inhibition, % at 2.09 µM; hit rate 21% among 5,600;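 active means mean inhibition above about 95%, with at least 55% of replicates also reaching it, limit read from the data; inconclusive means meets just one of the two conditions; inactive means meets neither condition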;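 further: plate controls were neutral control median for no effect and positive control median for full effect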
NIH3T3 tox: cytotoxicity in mouse NIH/3T3 fibroblasts, confirmation, cytotoxicity control for T. cruzi proliferation inhibitor project, cell-based, cherry-pick, single point; shares compounds with T cruzi growth-1; NIH/3T3 viability, CellTiter-Glo ATP luminescence, 90 h; cytotoxicity (signal decrease), % at 8.35 µM; hit rate 14% among 5,600;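 active means mean signal decrease across replicates above about 35% based on untreated-well scatter, with enough replicates individually passing, limit read from the data; inconclusive means no rule stated though some were filed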;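 further: 0% = median of neutral control wells and 100% = median of positive control wells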
3T3 cytotox 2: NIH/3T3 fibroblast cytotoxicity, confirmation, cytotoxicity control, cell-based, cherry-pick, single point, set 2. shares compounds with T cruzi growth-1. NIH/3T3 viability, CellTiter-Glo ATP luminescence, 90 h. inhibition, % at 24.9 µM. hit rate 56% among 5,600;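 active means mean loss of cell viability signal at or above a set limit, and enough replicates individually reaching it; inconclusive means meets only the mean limit or only the replicate share; inactive means meets neither condition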;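 further: 0% = median of neutral control wells and 100% = median of positive control wells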
* hit, by the source's call; ? = inconclusive; . = not tested or not shown.

SMILES | T cruzi growth-1 | Pf Dd2 growth | C diff growth | T cruzi growth-2 | T cruzi growth-3 | NIH3T3 tox | 3T3 cytotox 2
Cc1noc(C)c1NC(=O)Nc1ccc2c(c1)CC(=O)N([C@H](C)CO)C[C@H](C)[C@H](CN(C)S(C)(=O)=O)O2 | 29 | 26 | -3 | . | . | . | .
O=C(C[C@H]1C[C@@H]2c3cc(NC(=O)c4cccnc4)ccc3O[C@@H]2[C@H](CO)O1)NCc1cccc(F)c1 | -66 | -6 | 1 | . | . | . | .
C[C@@H]1CN([C@@H](C)CO)C(=O)c2cc(C3=CCCC3)cnc2O[C@H]1CN(C)C(=O)Nc1ccc(C(F)(F)F)cc1 | 99* | -15 | -9 | 102* | 56 | 21 | 6
COc1ccccc1C#Cc1ccc([C@@H]2[C@@H](C#N)N(C(=O)C3CCCC3)[C@@H]2CO)cc1 | . | -63 | -4 | . | . | . | .
Cc1ccccc1S(=O)(=O)N1CC[C@H]2[C@H](CO)Nc3ccc(-c4ccc(C#N)cc4)cc3[C@H]21 | 115* | 7 | 4 | 107* | 77 | 52* | 69*
COc1cccc(-c2cnc3c(c2)C(=O)N([C@H](C)CO)C[C@H](C)[C@H](CN(C)Cc2ccccc2)O3)c1 | 16 | -1 | 4 | . | . | . | .
C[C@@H]1CN([C@H](C)CO)C(=O)Cc2cc(NC(=O)Nc3cccc4ccccc34)ccc2O[C@@H]1CN(C)S(=O)(=O)c1ccc(Cl)cc1 | . | -25 | -1 | . | . | . | .
CCC(=O)NC[C@@H]1[C@@H](c2ccc(C3=CCCC3)cc2)[C@@H](CO)N1CC1CCCC1 | . | -73 | 5 | . | . | . | .
CNC[C@H]1Oc2ccc(NC(=O)Nc3ccc(OC)cc3)cc2C(=O)N([C@@H](C)CO)C[C@@H]1C | -21 | 27 | 4 | . | . | . | .
CCCNC(=O)N(C)C[C@@H]1Oc2cc(-c3ccccc3F)ccc2S(=O)(=O)N([C@@H](C)CO)C[C@@H]1C | . | 7 | -1 | . | . | . | .
COc1ccc2c3c([nH]c2c1)[C@@H](CO)N(Cc1cccnc1)CC31CCN(C(=O)c2cccnc2)CC1 | . | -16 | 5 | . | . | . | .
COc1ccc(S(=O)(=O)Nc2ccc3c(c2)C(=O)N([C@@H](C)CO)C[C@H](C)[C@H](CN(C)S(=O)(=O)c2ccc(OC)cc2)OCCCC[C@H](C)O3)cc1 | 101* | -65 | -3 | 111* | 17 | 0 | -10
COc1ccc(NC(=O)Nc2ccc3c(c2)C(=O)N([C@@H](C)CO)C[C@@H](C)[C@@H](CN(C)S(=O)(=O)c2ccc(C)cc2)OCCCC[C@@H](C)O3)cc1 | 97* | -60 | . | 104* | 31 | -24 | -11
CC(C)NC(=O)N1CCCCN2[C@H](CO)[C@H](c3ccc(C#CC4CC4)cc3)[C@@H]2C1 | 30 | 32 | -12 | . | . | . | .
COCCNC(=O)C[C@H]1CC[C@@H]2[C@H](COc3ccc(NC(C)=O)cc3C(=O)N2C)O1 | 101* | -73 | -1 | 13 | -38 | 5 | 7
COC(=O)[C@@H]1[C@@H](CO)[C@@H]2Cn3c(ccc(C4=CCCC4)c3=O)[C@@H]2N1C(=O)C1CCCC1 | 58 | 9 | -2 | . | . | . | .
C[C@@H]1CN([C@@H](C)CO)C(=O)Cc2cc(N(C)C)ccc2O[C@H]1CN(C)Cc1ccc(Cl)c(Cl)c1 | 107* | 3 | 12 | 110* | 64 | 11 | 107*
COc1ccc(NC(=O)N2C[C@@H]3N[C@H](C2)C3c2ccc(-c3cccc(F)c3)cc2)cc1 (stereo partly drawn) | . | -33 | 3 | . | . | . | .
C[C@@H]1CCCCO[C@H](CN(C)S(=O)(=O)c2ccccc2)[C@@H](C)CN([C@@H](C)CO)C(=O)c2cc(NC(=O)Cc3ccccc3)ccc2O1 | . | -67 | . | . | . | . | .
O=C(C[C@@H]1C=C[C@H](NC(=O)c2ccccc2)[C@@H](CO)O1)NCCc1ccncc1 | -57 | 2 | -2 | . | . | . | .
C[C@H](CO)N1C[C@H](C)[C@@H](CN(C)Cc2ccc(Oc3ccccc3)cc2)Oc2ccc(NC(=O)Cc3ccccc3)cc2C1=O | ? | -1 | . | 78 | 83 | 7 | 89*
O=C(Nc1ccccc1)N1C[C@@H]2[C@H](c3ccccc31)[C@@H](CO)N2Cc1ccccc1Cl | 28 | -16 | 3 | . | . | . | .
Cc1noc(C)c1NC(=O)N[C@H]1CC[C@@H](CC(=O)NCCCN(C)C)O[C@@H]1CO | ? | -4 | . | 32 | -54 | 15 | -11
C[C@@H]1CN([C@H](C)CO)S(=O)(=O)c2ccc(C3=CCCCC3)cc2O[C@H]1CN(C)Cc1cccnc1 | . | -66 | -4 | . | . | . | .
N#C[C@@H]1[C@H](c2ccc(C#CCC3CCCC3)cc2)[C@@H](CO)N1C(=O)c1ccccn1 | 100* | -36 | -1 | 99* | 109* | 5 | 107*
SMILES | T cruzi growth-1 | Pf Dd2 growth | C diff growth | T cruzi growth-2 | T cruzi growth-3 | NIH3T3 tox | 3T3 cytotox 2
COc1ccc(S(=O)(=O)N(C)C[C@H]2OCCCC[C@H](C)Oc3ccc(NC(=O)Nc4ccccc4)cc3C(=O)N([C@H](C)CO)C[C@@H]2C)cc1 | 53 | -38 | -7 | . | . | . | .
C[C@@H]1CCCCO[C@H](CN(C)C(=O)Cc2ccccc2)[C@H](C)CN([C@@H](C)CO)C(=O)c2cc(NC(=O)Nc3ccc(F)cc3)ccc2O1 | 100* | -66 | -3 | 103* | 10 | -24 | -34
Cc1noc(C)c1NC(=O)Nc1ccc2c(c1)CC(=O)N([C@@H](C)CO)C[C@@H](C)[C@@H](CN(C)CC1CC1)O2 | -21 | -6 | -5 | . | . | . | .
COc1ccc(S(=O)(=O)N(C)C[C@H]2Oc3ccc(NC(=O)Cn4cnnn4)cc3C(=O)N([C@H](C)CO)C[C@@H]2C)cc1 | -80 | 1 | -1 | . | . | . | .
COc1ccc(S(=O)(=O)N(C)C[C@H]2OCCCC[C@@H](C)Oc3ccc(NC(=O)NC4CCCCC4)cc3C(=O)N([C@@H](C)CO)C[C@@H]2C)cc1 | 96* | -73 | 0 | 90 | 37 | -9 | -2
CC(C)NC(=O)N[C@@H]1CC[C@H](CCNS(=O)(=O)Cc2ccccc2)O[C@@H]1CO | -50 | 16 | . | . | . | . | .
COc1cccc(S(=O)(=O)N2CCCCN3[C@H](CO)[C@@H](c4ccc(C#CC(C)C)cc4)[C@@H]3C2)c1 | ? | -51 | 6 | 99* | 83 | 7 | 55*
Cc1noc(C)c1NC(=O)N(C)C[C@@H]1Oc2ccc(NS(=O)(=O)c3c(C)noc3C)cc2C(=O)N([C@@H](C)CO)C[C@H]1C | 6 | 18 | -3 | . | . | . | .

Screens: PubChem, Broad Institute
